Test results taken from the supplement of paper PMC11732987, “Enantioselective OTUD7B fragment discovery through chemoproteomics screening and high-throughput optimisation” (Communications Chemistry, 2025).

Tests used:
Assay in all cases: log2 ratio of Biotin-Ahx-Ub-VS probe labelling (fragment/DMSO); higher = less target engagement (more negative = stronger competition), active = hit call of the paper (q ≤ 0.05, log2 ratio ≤ -1)
Settings in all cases: compound concentration: 200 uM; treatment time: 3 h
USP34 = USP34 (UniProt Q70CQ2)
Method in brief: (§1)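 Values give the average log2 ratio of fragment to vehicle, assessed by unpaired t-test on global-median-normalised Spectronaut label-free quantities. Proteins needed ≥2 unique peptides. HEK293T lysate (495 µg per sample) was treated in triplicate with fragment at 200 µM or vehicle for 3 h and then with Biotin-Ahx-Ub-VS at 0.5 µM final for 1 h. Labelled DUBs were NeutrAvidin-enriched, digested and run by diaPASEF LC-MS/MS.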

USP36 = biological target: T1, USP36 (UniProt Q9P275)
T1 sequence (whole entry): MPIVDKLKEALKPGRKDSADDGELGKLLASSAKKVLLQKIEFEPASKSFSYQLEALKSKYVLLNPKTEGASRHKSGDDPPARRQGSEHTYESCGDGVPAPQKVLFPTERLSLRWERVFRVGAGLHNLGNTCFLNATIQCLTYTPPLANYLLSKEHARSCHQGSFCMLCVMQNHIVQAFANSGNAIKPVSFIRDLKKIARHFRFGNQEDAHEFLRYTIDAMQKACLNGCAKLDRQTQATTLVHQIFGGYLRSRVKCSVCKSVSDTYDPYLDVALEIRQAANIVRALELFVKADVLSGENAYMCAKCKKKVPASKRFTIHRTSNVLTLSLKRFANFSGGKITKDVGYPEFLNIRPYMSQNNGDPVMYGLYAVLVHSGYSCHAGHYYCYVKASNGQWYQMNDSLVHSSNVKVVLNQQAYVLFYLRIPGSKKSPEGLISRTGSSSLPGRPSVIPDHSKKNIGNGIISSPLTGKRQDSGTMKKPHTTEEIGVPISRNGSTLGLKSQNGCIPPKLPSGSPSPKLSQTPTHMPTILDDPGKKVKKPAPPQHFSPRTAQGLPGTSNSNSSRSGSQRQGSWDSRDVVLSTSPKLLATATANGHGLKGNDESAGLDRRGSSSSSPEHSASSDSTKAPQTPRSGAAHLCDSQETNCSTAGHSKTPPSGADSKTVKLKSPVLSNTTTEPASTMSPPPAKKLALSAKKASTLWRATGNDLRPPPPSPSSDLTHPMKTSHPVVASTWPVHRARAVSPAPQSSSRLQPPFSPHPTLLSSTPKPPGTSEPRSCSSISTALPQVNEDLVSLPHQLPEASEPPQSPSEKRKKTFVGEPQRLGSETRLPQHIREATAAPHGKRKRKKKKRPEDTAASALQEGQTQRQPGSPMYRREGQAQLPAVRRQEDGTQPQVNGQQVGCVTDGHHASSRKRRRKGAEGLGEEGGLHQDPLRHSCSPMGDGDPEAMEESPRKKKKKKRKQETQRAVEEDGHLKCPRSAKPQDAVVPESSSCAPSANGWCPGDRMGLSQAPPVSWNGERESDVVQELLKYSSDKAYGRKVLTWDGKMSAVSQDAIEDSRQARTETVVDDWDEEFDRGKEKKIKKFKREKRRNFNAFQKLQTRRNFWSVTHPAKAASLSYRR
Method in brief: as §1

USP38 = biological target: T2, USP38 (UniProt Q8NB14)
T2 sequence (whole entry): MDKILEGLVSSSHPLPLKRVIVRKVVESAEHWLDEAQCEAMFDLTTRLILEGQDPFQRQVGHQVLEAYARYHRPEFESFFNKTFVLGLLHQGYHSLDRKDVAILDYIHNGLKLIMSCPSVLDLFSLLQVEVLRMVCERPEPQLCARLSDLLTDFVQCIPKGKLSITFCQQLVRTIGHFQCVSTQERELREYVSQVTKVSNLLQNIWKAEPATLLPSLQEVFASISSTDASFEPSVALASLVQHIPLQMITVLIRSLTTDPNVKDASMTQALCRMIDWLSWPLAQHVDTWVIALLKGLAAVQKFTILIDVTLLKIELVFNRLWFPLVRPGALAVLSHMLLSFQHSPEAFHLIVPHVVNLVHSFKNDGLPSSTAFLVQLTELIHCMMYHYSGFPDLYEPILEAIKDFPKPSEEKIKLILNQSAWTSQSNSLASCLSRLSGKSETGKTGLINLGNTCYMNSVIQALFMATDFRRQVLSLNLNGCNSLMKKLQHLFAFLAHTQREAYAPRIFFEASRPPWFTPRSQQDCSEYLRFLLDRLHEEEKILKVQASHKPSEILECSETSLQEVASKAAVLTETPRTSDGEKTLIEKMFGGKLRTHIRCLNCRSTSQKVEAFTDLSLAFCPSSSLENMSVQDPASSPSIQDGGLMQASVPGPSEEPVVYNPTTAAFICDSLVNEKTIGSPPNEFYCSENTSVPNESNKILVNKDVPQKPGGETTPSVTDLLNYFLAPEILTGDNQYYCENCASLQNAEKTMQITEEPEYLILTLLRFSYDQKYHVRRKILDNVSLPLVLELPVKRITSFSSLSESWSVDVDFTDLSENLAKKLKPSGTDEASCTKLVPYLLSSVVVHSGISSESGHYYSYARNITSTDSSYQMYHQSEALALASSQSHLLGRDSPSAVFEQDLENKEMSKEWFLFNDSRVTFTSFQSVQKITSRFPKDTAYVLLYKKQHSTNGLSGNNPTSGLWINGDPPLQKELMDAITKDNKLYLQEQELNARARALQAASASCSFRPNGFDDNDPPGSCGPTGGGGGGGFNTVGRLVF
Method in brief: as §1

USP39 = biological target: T3, USP39 (UniProt Q53GS9)
T3 sequence (whole entry): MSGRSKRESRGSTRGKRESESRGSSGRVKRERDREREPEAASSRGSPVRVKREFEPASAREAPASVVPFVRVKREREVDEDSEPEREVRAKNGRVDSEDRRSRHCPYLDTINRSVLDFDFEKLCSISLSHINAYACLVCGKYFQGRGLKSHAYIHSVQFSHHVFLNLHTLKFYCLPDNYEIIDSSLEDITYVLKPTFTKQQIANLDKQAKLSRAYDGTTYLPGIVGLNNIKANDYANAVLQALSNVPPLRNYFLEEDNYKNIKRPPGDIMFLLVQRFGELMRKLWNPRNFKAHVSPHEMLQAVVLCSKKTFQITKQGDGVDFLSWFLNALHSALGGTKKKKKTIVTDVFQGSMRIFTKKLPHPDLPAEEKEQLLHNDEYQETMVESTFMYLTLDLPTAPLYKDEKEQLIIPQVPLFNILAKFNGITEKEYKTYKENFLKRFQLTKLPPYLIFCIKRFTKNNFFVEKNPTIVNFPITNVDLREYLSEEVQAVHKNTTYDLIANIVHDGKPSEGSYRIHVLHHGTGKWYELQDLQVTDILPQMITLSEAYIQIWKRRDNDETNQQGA
Method in brief: as §1

USP4 = biological target: T4, USP4 (UniProt Q13107)
T4 sequence (whole entry): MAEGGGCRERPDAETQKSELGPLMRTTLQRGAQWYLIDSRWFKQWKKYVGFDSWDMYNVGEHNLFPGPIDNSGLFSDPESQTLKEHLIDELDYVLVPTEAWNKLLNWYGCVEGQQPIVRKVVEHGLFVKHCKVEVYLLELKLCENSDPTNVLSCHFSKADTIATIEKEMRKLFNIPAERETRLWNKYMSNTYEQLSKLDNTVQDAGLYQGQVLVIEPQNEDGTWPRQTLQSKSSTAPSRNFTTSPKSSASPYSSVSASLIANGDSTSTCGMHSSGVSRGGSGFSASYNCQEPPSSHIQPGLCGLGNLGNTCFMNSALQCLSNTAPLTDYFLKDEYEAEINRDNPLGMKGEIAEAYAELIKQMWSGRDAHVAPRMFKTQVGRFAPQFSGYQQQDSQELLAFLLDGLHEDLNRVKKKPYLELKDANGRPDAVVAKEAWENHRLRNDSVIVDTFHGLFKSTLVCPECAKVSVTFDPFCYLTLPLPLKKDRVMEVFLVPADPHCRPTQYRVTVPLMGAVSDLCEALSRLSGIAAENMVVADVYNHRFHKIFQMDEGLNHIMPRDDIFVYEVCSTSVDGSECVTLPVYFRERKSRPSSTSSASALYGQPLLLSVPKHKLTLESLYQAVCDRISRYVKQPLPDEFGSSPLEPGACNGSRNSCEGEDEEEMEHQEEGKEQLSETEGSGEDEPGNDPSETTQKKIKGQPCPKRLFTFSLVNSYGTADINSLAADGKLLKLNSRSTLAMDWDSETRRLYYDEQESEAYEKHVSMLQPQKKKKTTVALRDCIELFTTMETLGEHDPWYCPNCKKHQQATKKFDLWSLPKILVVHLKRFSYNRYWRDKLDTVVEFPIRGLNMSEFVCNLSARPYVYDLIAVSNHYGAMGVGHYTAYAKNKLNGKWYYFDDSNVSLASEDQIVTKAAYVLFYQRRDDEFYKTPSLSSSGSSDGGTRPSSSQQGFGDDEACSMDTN
Method in brief: as §1

Measured: log2 ratio of Biotin-Ahx-Ub-VS probe labelling

USP34, sequence (Q70CQ2 whole entry, the tested form may be a part): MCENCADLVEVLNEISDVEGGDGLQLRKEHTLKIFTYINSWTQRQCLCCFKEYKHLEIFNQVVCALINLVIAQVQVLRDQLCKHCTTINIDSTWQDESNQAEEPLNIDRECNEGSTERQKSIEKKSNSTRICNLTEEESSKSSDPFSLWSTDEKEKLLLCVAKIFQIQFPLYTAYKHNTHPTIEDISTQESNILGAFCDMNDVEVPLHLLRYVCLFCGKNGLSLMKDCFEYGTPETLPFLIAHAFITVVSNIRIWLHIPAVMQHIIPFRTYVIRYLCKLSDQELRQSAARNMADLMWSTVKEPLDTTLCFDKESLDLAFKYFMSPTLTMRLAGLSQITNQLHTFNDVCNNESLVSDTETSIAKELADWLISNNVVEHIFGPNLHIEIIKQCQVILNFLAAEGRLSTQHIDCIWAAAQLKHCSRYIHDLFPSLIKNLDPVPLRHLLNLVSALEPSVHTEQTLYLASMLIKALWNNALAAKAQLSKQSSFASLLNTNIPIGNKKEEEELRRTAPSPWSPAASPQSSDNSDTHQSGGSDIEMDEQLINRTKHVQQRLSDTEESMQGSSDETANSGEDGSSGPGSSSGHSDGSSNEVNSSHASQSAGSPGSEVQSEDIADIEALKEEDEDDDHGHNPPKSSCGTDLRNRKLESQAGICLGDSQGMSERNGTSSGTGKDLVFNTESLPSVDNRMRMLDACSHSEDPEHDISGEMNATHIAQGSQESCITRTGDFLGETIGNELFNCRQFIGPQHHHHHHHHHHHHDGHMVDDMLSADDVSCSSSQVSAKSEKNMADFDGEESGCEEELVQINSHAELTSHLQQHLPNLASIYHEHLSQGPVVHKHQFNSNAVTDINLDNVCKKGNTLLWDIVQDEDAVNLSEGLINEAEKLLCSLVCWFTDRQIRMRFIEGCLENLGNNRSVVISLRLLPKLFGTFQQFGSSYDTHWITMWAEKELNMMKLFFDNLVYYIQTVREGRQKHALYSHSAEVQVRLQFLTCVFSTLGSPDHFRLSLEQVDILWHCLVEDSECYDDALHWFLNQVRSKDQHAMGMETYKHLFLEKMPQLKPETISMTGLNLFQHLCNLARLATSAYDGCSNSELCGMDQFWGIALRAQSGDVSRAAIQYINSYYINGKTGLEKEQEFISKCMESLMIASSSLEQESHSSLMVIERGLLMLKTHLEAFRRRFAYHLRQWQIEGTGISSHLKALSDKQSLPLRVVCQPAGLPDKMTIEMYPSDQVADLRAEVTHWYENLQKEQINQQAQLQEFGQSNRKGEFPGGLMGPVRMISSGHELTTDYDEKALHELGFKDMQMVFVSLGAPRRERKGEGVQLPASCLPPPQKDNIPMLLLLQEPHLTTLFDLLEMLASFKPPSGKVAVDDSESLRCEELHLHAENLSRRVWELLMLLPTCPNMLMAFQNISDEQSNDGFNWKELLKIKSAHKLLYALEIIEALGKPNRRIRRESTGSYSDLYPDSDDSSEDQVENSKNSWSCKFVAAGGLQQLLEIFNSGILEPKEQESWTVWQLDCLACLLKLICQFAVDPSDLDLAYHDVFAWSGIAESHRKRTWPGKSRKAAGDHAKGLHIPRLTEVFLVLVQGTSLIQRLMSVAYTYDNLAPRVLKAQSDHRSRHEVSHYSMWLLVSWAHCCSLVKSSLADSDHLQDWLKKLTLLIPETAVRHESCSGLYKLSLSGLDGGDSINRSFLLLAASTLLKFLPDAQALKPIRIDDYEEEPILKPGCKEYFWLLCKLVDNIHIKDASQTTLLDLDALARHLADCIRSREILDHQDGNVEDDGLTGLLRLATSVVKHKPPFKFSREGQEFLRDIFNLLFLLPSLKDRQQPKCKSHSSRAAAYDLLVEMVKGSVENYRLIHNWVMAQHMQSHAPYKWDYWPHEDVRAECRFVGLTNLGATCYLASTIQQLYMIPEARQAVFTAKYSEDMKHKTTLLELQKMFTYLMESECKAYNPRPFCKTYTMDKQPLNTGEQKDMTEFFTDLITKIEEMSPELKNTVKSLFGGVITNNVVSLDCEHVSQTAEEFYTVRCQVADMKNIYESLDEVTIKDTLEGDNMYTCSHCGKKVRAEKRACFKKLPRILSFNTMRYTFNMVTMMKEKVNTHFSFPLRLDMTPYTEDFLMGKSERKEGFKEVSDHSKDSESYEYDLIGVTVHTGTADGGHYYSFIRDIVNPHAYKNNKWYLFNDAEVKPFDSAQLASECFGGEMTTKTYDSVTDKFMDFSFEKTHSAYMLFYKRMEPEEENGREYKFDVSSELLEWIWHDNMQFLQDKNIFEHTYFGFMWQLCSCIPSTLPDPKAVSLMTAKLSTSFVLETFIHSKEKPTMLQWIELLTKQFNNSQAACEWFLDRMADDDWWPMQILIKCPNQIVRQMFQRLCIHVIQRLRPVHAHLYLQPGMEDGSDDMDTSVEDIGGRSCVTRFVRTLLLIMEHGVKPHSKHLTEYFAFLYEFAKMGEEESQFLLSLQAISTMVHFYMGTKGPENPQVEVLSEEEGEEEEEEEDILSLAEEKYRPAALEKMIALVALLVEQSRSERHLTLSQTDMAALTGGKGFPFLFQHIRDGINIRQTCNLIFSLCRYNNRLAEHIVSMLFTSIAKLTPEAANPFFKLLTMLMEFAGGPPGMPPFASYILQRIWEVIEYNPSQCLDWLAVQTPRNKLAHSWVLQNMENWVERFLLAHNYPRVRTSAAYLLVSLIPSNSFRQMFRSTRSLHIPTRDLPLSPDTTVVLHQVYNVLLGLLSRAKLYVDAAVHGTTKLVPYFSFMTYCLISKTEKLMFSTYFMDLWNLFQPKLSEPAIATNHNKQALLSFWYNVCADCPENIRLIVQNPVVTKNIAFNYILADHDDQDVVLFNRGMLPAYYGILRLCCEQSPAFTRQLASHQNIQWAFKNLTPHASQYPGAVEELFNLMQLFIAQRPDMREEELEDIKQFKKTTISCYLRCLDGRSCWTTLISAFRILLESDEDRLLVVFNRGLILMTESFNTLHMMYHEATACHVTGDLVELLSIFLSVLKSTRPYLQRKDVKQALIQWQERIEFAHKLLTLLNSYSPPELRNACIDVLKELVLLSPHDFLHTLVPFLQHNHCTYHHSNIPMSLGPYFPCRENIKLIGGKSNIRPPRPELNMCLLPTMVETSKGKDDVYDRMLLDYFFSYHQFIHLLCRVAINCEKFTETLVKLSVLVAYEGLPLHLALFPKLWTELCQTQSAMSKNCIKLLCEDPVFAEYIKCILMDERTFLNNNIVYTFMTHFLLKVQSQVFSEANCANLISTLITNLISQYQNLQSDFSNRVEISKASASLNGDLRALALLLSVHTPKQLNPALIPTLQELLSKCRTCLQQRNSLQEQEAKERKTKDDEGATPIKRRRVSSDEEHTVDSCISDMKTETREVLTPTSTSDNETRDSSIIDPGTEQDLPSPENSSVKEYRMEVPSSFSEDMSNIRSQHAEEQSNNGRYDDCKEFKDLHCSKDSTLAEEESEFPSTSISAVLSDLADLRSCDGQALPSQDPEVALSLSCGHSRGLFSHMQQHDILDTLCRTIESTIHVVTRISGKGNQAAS

O=C(CCl)Nc1ccc(F)cc1Cl
inactive: USP34 -0.452 | USP36 0.0206 | USP38 -0.165 | USP39 0.253 | USP4 -0.129
